Measured values: PubChem BioAssay

Tests used:
[1] = target: Tumor necrosis factor receptor superfamily member 10B (Homo sapiens) (UniProt O14763); assay: viability loss of caspase-8 NB7 cells with TRAIL – with/without TRAIL, luminescence panel, confirmation (AID 651596); conditions: NB7 neuroblastoma + caspase-8, TRAIL sensitization, NB7 Caspase-8, with TRAIL, mean of runs, at 10 µM, stronger effect = higher value
[2] = as above; conditions: NB7 neuroblastoma + caspase-8, without TRAIL, NB7 Caspase-8, without TRAIL, mean of runs, at 10 µM

Chain of Tumor necrosis factor receptor superfamily member 10B (Homo sapiens) (O14763 whole entry, looked up): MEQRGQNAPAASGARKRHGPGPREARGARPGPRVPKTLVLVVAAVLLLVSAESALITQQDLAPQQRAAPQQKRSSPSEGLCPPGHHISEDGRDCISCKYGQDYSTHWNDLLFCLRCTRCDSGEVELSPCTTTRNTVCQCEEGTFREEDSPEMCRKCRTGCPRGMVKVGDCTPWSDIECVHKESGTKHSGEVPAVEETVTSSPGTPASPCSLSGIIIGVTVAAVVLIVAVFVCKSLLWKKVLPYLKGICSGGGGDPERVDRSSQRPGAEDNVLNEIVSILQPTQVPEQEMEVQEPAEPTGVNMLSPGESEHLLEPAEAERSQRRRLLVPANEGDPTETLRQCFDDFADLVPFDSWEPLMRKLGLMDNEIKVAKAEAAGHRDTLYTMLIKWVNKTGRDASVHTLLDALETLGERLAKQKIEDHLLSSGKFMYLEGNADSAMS

SMILES | activity [1] | activity [2]
Cc1ccc(/C=N/Nc2ccc3ccccc3n2)o1 | 55.2% | 45.1%
CC(C)c1ccc(/C=C/C(=O)Nc2nncs2)cc1 | 57.7% | 66.2%
Cc1cc(=O)[nH]c2nnc(-c3ccc(Cl)cc3)n12 | 82.2% | 78.6%
Cc1nc(-c2ccc(NC(=O)c3ccccc3)cc2)cs1 | 80.8% | 76.2%
COc1ccc2oc(=Nc3ccccc3)c(-c3nc4ccccc4[nH]3)cc2c1 | 52.8% | 55%
O=C(/C=C\Nc1ccccn1)c1ccccc1 | 55.4% | 53.2%
Cc1ccn(-c2ccc(NC(=O)c3cccs3)cc2)n1 | 59.7% | 65.7%
COCCNC(=O)c1c[nH]c2ccc(S(=O)(=O)N3CCc4ccccc43)cc2c1=O | 74.2% | 82.7%
Clc1ccc(/C=N/Nc2nnc(-c3ncc[nH]3)c3ccccc23)cc1 | 57% | 49.9%
Cc1nn(-c2ccccc2)c(Cl)c1/C=N/NC(=O)c1[nH]ncc1Br | 83.7% | 71.9%
COc1ccc(C(C(=O)NC2CCCCC2)N(C(=O)CCl)c2ccc(C)cc2)cc1 (stereo not given) | 99.5% | 99.3%
FC(F)(F)c1cccc(-c2nc3nc(Cl)c(Cl)nc3[nH]2)c1 | 57.3% | 42.6%
COC(=O)c1ccc(-c2nc3cc(N)ccc3o2)cc1 | 61.9% | 44.6%
CCCCc1ccc(NC(=O)c2cnccn2)cc1 | 53.3% | 45.1%
CCc1nnc(NC(=O)CSc2nc3c(cc2C#N)CCC3)s1 | 73.7% | 70.8%
COC(=O)c1ccc2nc(-c3cccc(N)c3)cn2c1 | 74.5% | 67.8%
Fc1cccc2sc(Nc3nc4cc5c(cc4s3)OCCO5)nc12 | 40.2% | 28.4%
Nc1nc(N)c2cc(Sc3ccc(Cl)cc3)ccc2n1 | 70.7% | 75.5%

SMILES | activity [1] | activity [2]
CC(C)Nc1ncnc2c1cnn2-c1ccc(Cl)cc1 | 60.6% | 67.4%
COc1cccc2oc3ccc(C#Cc4ccccn4)cc3c(=O)c12 | 71.8% | 87.5%
Nc1nc(=S)c2ncn(C3OC(CO)C(O)C3O)c2[nH]1 (stereo not given) | 9.65% | 6.78%
COc1ccc(C(C(=O)NC2CCCCC2)N(C(=O)CCl)c2ccccc2Cl)cc1 (stereo not given) | 98.8% | 97.2%
CC1(C)N=C(N)N=C(N)N1CCCCc1ccccc1 | 63.6% | 68.3%
Cc1ccnc(NC(=S)NC(=O)c2ccco2)c1 | 65.5% | 57.7%
Nc1c(C(=O)N2CCOCC2)sc2nc3c(cc12)CCCC3 | 67.5% | 63.5%
CCN1CCN(CCNC(=O)c2ccc3c(c2)N(Cc2ccc(F)cc2)C(=O)/C(=C/c2ccccc2)S3)CC1 | 53.4% | 80.5%
CC(C)(C)OC(=O)NCc1ccc(NC(=O)c2nc[nH]c2C(=O)NCCCNC(=O)c2[nH]cnc2C(=O)Nc2ccc(CNC(=O)OC(C)(C)C)cc2)cc1 | 87.7% | 69.1%
CS(=O)(=O)c1ccc2nc(NC(=O)c3cccc([N+](=O)[O-])c3)sc2c1 | 69.4% | 71.3%
CC(=O)Nc1sc(C)c(C)c1C(=O)OCC(=O)N(CC(C)C)c1c(N)n(Cc2ccccc2)c(=O)[nH]c1=O | 97.5% | 98.9%
O=c1cc(C(Cl)(Cl)Cl)oc2c1ccc1ccccc12 | 62.7% | 65.3%
Cc1ccc(C(=O)N/N=C\c2ccccc2[N+](=O)[O-])cn1 | 47.5% | 43.6%
COc1ccc(C=Cc2ccc3ccccc3n2)c(OC)c1 | 79.1% | 68.5%
Cc1ccccc1Oc1cc(-n2ncc(Cl)c(Cl)c2=O)ncn1 | 99.7% | 99.5%
COc1ccc2sc(N(CCCN(C)C)C(=O)c3ccc(S(=O)(=O)N4CCc5ccccc5C4)cc3)nc2c1 | 82.4% | 69.3%
CCc1ccc(-c2cc3c(=O)n(CC(=O)NCCCN4CCC(Cc5ccccc5)CC4)nc(C)n3n2)cc1 | 55.9% | 71.5%
